Experimental findings from PubChem BioAssay are described below.

Where “and” joins values, the source holds several entries; their conditions need not be identical. Equal entries are not always repeated. Calls of active or inactive are those of the source.

Assay [1] in a line: small molecules captured by biotinylated probe aFSTL3 – biochemical, small-molecule microarray, fluorescence 635/667, stem cell growth factor project, primary screen (AID 1064).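 Also: measures binding of the biotinylated anti-FSTL3 antibody to printed compounds.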 The settings on record: higher = more signal.
Assay [2] in a line: binders from COS7 lysate, DM2A8 probe, primary screen, torsin A project, cell lysate, small-molecule microarray, fluorescence 635/667 (AID 1065). Conditions: higher = more signal, COS7 lysate expressing mutant human TOR1A.
A short description of assay [3]: small molecules captured by biotinylated probe aFGF2 – biochemical, small-molecule microarray, fluorescence 635/667, stem cell growth factor project, primary screen (AID 1067).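 Also: measures binding of biotinylated aFGF2 protein to printed compounds on slides; z-score merges feature fluorescence and signal-to-noise across triplicate slides.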 Conditions: higher = more signal.
Assay [4] is described as follows: small molecules captured by biotinylated probe aFGF10 – biochemical, small-molecule microarray, fluorescence 635/667, stem cell growth factor project, primary screen (AID 1071).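 Also: score merges 667 nm spot intensity and signal to noise from triplicate slides.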 Conditions: higher = more signal.
Assay [5] has as its target Neurogenic locus notch homolog protein 2 (Homo sapiens) (UniProt Q04721). Nature of the assay: small molecules binding Notch2 protein – biochemical, small-molecule microarray, 635 nm fluorescence, stem cell growth factors, primary screen (AID 1073). Conditions: higher = more signal.
The target of assay [6] is Pro-neuregulin-1, membrane-bound isoform (Homo sapiens) (UniProt Q02297). The experiment in a line: small molecules binding neuregulin-1 protein – biochemical, small-molecule microarray, fluorescence 635/667, psychiatric disease protein project, primary screen (AID 1075).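 Also: score combines 667 nm spot fluorescence with signal to noise.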 The settings on record: NRG1 binding, 635 nm fluorescence, higher = more signal.
Chain of Pro-neuregulin-1, membrane-bound isoform (Homo sapiens) (Q02297 whole entry, looked up, the tested form may be a part, canonical isoform): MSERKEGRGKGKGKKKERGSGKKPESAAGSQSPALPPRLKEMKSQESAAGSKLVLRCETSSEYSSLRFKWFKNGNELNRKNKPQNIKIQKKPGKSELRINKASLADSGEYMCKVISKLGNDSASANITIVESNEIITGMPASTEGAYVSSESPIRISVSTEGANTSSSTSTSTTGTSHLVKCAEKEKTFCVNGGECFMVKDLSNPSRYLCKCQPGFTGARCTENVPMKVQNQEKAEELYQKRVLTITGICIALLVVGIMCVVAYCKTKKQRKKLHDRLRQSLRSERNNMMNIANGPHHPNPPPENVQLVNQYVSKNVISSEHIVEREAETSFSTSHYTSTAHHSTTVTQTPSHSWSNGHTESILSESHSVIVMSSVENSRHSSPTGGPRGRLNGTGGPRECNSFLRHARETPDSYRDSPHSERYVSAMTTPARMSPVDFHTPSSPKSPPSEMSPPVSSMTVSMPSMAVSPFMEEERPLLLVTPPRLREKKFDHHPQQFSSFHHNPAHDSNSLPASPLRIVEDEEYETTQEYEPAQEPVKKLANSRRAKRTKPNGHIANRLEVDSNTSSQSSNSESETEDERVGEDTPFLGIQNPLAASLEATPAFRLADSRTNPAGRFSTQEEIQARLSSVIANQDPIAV
For assay [7], the system named is Neuregulin-1 EGF-like domain. Nature of the assay: small molecules binding NRG1 EGF domain – biochemical, small-molecule microarray, 635 nm fluorescence, primary screen (AID 1081).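 Also: binding of the protein to compounds printed on small-molecule microarray slides.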 Conditions: higher = more signal.
A short description of assay [8]: FRG1 expression reporter modulators in myotubes – cell-based, C2C12 myotubes, firefly/Renilla luciferase, luminescence, FRG1 inhibition for FSHD, primary screen (AID 1084). Conditions: FRG1 promoter luciferase, higher = more signal, called active from +8 up or from −8 down.
The nature of assay [9]: small molecules captured by biotinylated probe aFST – biochemical, small-molecule microarray, fluorescence 635/667, stem cell growth factor project, primary screen (AID 1086).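 Also: score merges 667 nm fluorescence with signal-to-noise of each printed compound spot.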 The settings on record: higher = more signal.
Assay [10] is described as follows: binders of probe aHhip on microarray, primary screen, stem cell growth factor project, biochemical, small-molecule microarray, fluorescence 635/667 (AID 1087).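 Also: score merges spot fluorescence at 667nm with spot signal to noise ratio.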 The settings on record: higher = more signal.
Assay [11] relates to PRMT1 (protein arginine N-methyltransferase 1). Nature of the assay: small molecules binding arginine methyltransferase PRMT1 – biochemical, small-molecule microarray, 635 nm fluorescence, primary screen (AID 1088).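 Also: binding of Prmt1 protein to compounds spotted on small-molecule microarray slides.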 The settings on record: higher = more signal.
A short description of assay [12]: growth effects on S. cerevisiae YJM789 – YJM789 clinical isolate, OD600, 24 h, basal, primary screen (AID 1089).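 Also: growth of clinical yeast isolate S. cerevisiae YJM 789 seeded 1000 cells per well; test concentration not given here.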 The settings on record: higher = more signal, called active from +8 up or from −8 down.
Assay [13] in a line: S. pombe growth modifiers, basal conditions – strain 972, OD600, 24 h, no modulator, primary screen (AID 1090).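 Also: basal condition with compound alone and no growth modifier present; test concentration not given here.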 The settings on record: S. pombe 972 growth, higher = more signal, called active from +8 up or from −8 down.
A short description of assay [14]: budding yeast growth modifiers under rapamycin – strain BY4716, OD600, 96 h, primary screen (AID 1091). Also: test concentration not given here. Conditions: S. cerevisiae BY4716 + rapamycin, higher = more signal, called active from +8 up or from −8 down.
Assay [15] concerns the target Torsin-1A-interacting protein 2 (Homo sapiens) (UniProt Q8NFQ8). Nature of the assay: small molecules binding lysate-expressed LULL1 – cell lysate, human LULL1 lysate, 635/667 nm fluorescence, primary screen (AID 1092).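 Also: probe is lysate of COS7 cells overexpressing human LULL1; score merges per-feature 667 nm fluorescence with signal-to-noise.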 The settings on record: small-molecule microarray, hLULL1 lysate binding, 635 nm fluorescence; higher = more signal.
A short description of assay [16]: optical density change of DRC41 E. coli – strain DRC41, OD650, 24 h, E. coli filamentation project, primary screen (AID 1093).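 Also: MC1000 strain lacking acrAB efflux and sulA so SOS filamentation is blocked; test concentration not given here.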 Conditions: E. coli DRC41 growth, higher = more signal, called active from +8 up or from −8 down.
Assay [17] is described as follows: probe aLefty2 binding to arrayed compounds – biochemical, biotinylated probe, 635/667 nm fluorescence, primary screen (AID 1094).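 Also: score merges spot fluorescence near 667 nm with spot signal-to-noise ratio.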 Conditions: small-molecule microarray, higher = more signal.
Assay [18] deals with Noggin (protein binding on small-molecule microarray). The experiment in a line: small molecules binding Noggin protein – biochemical, 635/667 nm fluorescence, primary screen (AID 1095).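 Also: score merges 667 nm feature fluorescence with signal to noise over triplicate slides.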 Conditions: 635 nm fluorescence, higher = more signal.
The target of assay [19] is Neurogenic locus notch homolog protein 3 (Homo sapiens) (UniProt Q9UM47). Nature of the assay: small molecules binding NOTCH3 protein – biochemical, 635/667 nm fluorescence, primary screen (AID 1096). Conditions: small-molecule microarray, 635 nm fluorescence, higher = more signal.
Chain of Neurogenic locus notch homolog protein 3 (Homo sapiens) (Q9UM47 whole entry, looked up): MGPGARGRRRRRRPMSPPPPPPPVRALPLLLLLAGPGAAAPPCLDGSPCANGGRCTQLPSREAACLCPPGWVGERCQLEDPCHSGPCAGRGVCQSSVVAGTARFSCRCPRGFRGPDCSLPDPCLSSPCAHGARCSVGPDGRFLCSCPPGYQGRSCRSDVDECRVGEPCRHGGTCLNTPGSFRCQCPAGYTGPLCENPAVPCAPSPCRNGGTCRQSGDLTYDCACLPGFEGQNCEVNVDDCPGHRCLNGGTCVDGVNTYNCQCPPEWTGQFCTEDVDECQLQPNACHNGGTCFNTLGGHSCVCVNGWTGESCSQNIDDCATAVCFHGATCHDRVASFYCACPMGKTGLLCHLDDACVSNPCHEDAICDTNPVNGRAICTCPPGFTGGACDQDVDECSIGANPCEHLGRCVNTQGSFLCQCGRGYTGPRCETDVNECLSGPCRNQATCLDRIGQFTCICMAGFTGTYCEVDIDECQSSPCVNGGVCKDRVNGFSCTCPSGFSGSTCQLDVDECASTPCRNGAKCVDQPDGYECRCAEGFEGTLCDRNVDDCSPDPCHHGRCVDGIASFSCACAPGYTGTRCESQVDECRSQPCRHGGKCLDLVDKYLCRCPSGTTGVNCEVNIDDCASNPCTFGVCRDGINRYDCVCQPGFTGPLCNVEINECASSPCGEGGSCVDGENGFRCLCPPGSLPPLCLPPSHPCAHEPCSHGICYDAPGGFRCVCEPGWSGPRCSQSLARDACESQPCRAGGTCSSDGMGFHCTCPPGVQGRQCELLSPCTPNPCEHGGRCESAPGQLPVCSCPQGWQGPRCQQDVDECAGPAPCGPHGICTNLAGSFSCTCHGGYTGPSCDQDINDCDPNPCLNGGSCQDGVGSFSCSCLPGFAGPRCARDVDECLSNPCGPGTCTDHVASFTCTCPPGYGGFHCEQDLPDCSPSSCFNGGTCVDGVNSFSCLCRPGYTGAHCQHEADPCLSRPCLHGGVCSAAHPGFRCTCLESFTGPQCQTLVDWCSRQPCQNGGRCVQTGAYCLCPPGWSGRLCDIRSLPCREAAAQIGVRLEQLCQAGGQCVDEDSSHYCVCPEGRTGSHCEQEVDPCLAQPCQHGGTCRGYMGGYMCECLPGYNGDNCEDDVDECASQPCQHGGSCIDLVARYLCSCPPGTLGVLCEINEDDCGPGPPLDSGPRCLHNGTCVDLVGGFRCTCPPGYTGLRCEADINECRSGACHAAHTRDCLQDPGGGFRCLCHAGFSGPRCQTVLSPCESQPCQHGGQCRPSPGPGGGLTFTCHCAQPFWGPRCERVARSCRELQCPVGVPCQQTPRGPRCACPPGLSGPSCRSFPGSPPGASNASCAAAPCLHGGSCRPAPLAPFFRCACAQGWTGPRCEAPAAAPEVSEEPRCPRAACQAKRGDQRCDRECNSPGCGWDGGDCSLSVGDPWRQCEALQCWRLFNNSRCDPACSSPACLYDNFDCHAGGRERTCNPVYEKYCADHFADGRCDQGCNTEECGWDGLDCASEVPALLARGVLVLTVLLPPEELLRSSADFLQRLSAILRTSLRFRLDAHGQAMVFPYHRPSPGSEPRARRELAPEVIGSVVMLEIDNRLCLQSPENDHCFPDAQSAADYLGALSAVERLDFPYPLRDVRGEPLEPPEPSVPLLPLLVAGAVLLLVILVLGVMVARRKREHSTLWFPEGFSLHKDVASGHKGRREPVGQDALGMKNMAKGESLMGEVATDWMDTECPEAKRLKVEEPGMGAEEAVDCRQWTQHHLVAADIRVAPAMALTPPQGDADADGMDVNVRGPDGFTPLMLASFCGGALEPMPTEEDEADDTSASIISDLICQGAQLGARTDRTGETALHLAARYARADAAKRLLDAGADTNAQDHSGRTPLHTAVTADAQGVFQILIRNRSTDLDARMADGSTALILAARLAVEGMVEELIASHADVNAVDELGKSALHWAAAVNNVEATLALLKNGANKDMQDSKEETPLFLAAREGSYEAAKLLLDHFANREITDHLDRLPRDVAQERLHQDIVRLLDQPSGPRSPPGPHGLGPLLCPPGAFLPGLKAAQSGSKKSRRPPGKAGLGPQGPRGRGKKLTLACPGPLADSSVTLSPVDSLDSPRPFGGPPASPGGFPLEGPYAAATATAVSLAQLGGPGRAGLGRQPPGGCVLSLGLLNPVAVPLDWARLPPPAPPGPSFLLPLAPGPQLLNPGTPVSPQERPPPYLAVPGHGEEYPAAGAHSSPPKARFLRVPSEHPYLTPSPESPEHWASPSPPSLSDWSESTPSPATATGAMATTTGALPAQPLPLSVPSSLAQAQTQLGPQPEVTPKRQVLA
Assay [20] can be described thus: probe aEGFR binding to arrayed compounds – biochemical, biotinylated probe, 635/667 nm fluorescence, primary screen (AID 1097).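 Also: probe is a biotinylated anti-EGFR antibody binding compounds printed on slides; score combines fluorescence near 667 nm and signal to noise of each spot.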 Conditions: small-molecule microarray, higher = more signal.

Chain of Torsin-1A-interacting protein 2 (Homo sapiens) (Q8NFQ8 whole entry, looked up): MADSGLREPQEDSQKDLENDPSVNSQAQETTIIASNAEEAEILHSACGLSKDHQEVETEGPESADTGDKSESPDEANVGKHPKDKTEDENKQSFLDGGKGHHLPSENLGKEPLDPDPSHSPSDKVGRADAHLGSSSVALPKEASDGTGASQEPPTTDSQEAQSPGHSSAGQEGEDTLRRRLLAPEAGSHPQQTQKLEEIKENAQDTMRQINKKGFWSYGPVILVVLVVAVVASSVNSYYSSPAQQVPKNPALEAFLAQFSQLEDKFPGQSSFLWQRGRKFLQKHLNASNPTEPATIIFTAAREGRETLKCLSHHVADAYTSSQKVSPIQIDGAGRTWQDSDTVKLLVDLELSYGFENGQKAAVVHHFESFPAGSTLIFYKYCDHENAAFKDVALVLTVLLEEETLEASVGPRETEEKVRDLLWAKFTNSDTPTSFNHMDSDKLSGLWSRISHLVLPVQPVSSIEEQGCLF

`CO[C@@H]1COC(=O)[C@H](Cc2ccccc2)NC(=O)CC=C[C@@H](C)[C@H](OC)COC(=O)[C@@H](C)NC(=O)CC=C[C@H]1C`: the composite z-score in [1] was -0.501 and -1.33; in [2] it was 1.23 and 0.603; in assay [3] it was -0.132 and -0.168; in assay [4] it was 0.0044 and 0.401; in assay [5], -0.223 and -0.012; in assay [6], -0.258 and -0.159. The composite z-score was 0.383 and 0.284 in assay [7]; 0.409 and -0.084 in assay [9]; 0.154 and -0.271 in assay [10]; 1.53 and 1.15 in assay [11]; 0.469 and -0.0887 in assay [15]; -0.217 and -0.393 in assay [17]. The composite z-score in assay [18] was 1.45 and 1.06; in assay [19], 1.07 and 0.862; in [20], -0.0616 and -0.0438. Also, the z-score in assay [8] was 0.361 (inactive) and -0.178 (inactive); in assay [12] it was -0.706 (inactive) and -0.356 (inactive); in assay [13], -1.71 (inactive) and -1.2 (inactive); in assay [14] it was -0.916 (inactive) and -0.753 (inactive); in assay [16] it was -0.0559 (inactive) and 0.361 (inactive).
On to `CCCCCN1CC=CC23O[C@@H]4C=CCCOC(=O)C4[C@H]2C(=O)N(C(C)CO)[C@@H]3C1=O` (stereo not given in full), for which the composite z-score is -1.32 and 1.66 in [1]; 0.852 and -1.23 in assay [2]; -0.0341 and -0.148 in assay [3]; -0.202 and -0.431 in assay [4]; -0.88 and -0.932 in assay [5]; 1.03 and 1.11 in [6]. In addition, the composite z-score is 1.54 and 1.32 in assay [7]; -0.678 and 0.24 in assay [9]; -1.02 and -0.274 in assay [10]; 0.432 and 0.967 in assay [11]; 1.01 and 2.94 in assay [15]; -0.401 and 0.157 in assay [17]. Moreover, the composite z-score in [18] is 0.157 and 0.362; in [19], 0.311 and 0.388; in [20], -0.386 and -0.253. Besides, the z-score in assay [8] is 0.212 (inactive) and 0.0905 (inactive); in [12], -0.772 (inactive) and 0.61 (inactive); in [13], -0.328 (inactive) and 0.278 (inactive); in assay [14] it was -1.48 (inactive) and 0.779 (inactive); in assay [16] it was 1.78 (inactive) and 1.58 (inactive).
As to `CC(C)CCN1CCc2nc(-c3ccccc3)c3c(c2C1)CO[C@@H](C)C3`, the composite z-score was 1.3 in assay [1]; 0.0532 in assay [2]; -0.0996 in [3]; 0.491 in assay [4]; 0.698 in assay [5]; 0.334 in assay [6]. Besides, the composite z-score was 1.17 in [7]; 0.57 in assay [9]; 0.208 in assay [10]; 0.837 in [11]; 1.8 in assay [15]; -0.0641 in assay [17]. In addition, the composite z-score in [18] was 0.444; in assay [19], 0.922; in assay [20], -0.0578. Moreover, the z-score in assay [8] was -0.174 (inactive); in assay [12], -0.334 (inactive); in assay [13], -0.519 (inactive); in assay [14], 0.622 (inactive); in assay [16], 0.825 (inactive).
With `COC(=O)C1=C(C)N(Cc2ccccc2)[C@]23O[C@](C(=O)OC)(C(=O)N2[C@@H]1c1ccccc1)[C@H]1C(=O)N(C)C(=O)[C@H]13`, the composite z-score in [1] is -0.342 and -0.556; in assay [2], 0.117 and 0.134; in assay [3], -0.137 and -0.0212; in assay [4], 0.566 and 0.842; in assay [5] it was 0.585 and 0.405; in assay [6] it was 1.14 and -0.0494. Also, the composite z-score in assay [7] was 1.17 and 0.892; in [9], 0.271 and 0.2; in assay [10], 0.0439 and -0.121; in assay [11], 1.42 and 0.289; in [15], 1.9 and 0.741; in assay [17], -0.0831 and -0.125. In addition, the composite z-score was 1.35 and 0.752 in assay [18]; 0.877 and 0.903 in assay [19]; -0.0967 and 0.128 in assay [20]. The z-score is -0.564 (inactive) and 0.0169 (inactive) in [8]; -0.458 (inactive) and -0.907 (inactive) in assay [12]; -0.0692 (inactive) and -1.06 (inactive) in assay [13]; 0.609 (inactive) and -0.776 (inactive) in [14]; 1.12 (inactive) and 0.684 (inactive) in [16].
For the molecule `C=CCN(CCCC)C(=O)C(c1cccs1)N(C(=O)/C=C\C(=O)O)c1c(Cl)cccc1CO` (stereo not given), the composite z-score in [1] is 1.46 and 0.323; in assay [2] it was -1.19 and -0.707; in assay [3] it was -0.288 and -0.203; in [4], -1.27 and -1.8; in assay [5], -1.97 and -1.39; in assay [6], -1.26 and -0.533. In addition, the composite z-score was -0.751 and 0.176 in assay [7]; -1.94 and -0.684 in assay [9]; 0.679 and -0.409 in [10]; -0.663 and -0.538 in assay [11]; 0.376 and 0.744 in [15]; 0.148 and -0.235 in [17]. Besides, the composite z-score in assay [18] was -1.97 and -2.53; in assay [19] it was -2.02 and -1.33; in assay [20], -0.451 and -0.328. The z-score was -0.165 (inactive) and -0.332 (inactive) in [8]; 0.135 (inactive) and 0.537 (inactive) in assay [12]; -0.266 (inactive) and 1.12 (inactive) in assay [13]; -0.548 (inactive) and -0.522 (inactive) in assay [14]; 0.224 (inactive) and -0.174 (inactive) in assay [16].
